From PubChem BioAssay
Compounds with a hit are over-represented: about 8% of the library has one in this group of screens.
FMDV inh – antivirals against foot and mouth disease virus; FMDV antiviral cell-based qHTS; Potency, µM (titrated, usually from 57.9 µM), for the others: top-dose activity change, negative = inhibition, usual class: inhibitors; actives 1.2% (n = 410,000); AID 1159524; calls by dose curve; tested in HEK293T cells; note: read-out not given here; potency is the fitted concentration of half-maximal effect; % is set by controls: 0 for no effect and ±100 for the full control effect; nearly all actives have a fitted effect of over 45% in size
Lassa entry inh – blocks Lassa virus binding to or entry into cells; actives 1.2% (n = 300,000); Lassa virus pseudotype entry inhibition, cell reporter; AID 540256; Potency, µM (highest dose often 37.9 µM), for inactives: at the highest dose activity change, negative = inhibition, usual class: inhibitors; calls by dose curve; tested in HEK293 cells; note: potency is the fitted concentration of half-maximal effect; % is set by controls: 0 for no effect and ±100 for the full control effect; nearly all actives have a fitted effect of over 50% in size
MARV entry inh – blocks Marburg virus binding to or entry into cells; Potency, µM (titrated, usually from 37.8 µM), for inactives: at the top dose activity change, negative = inhibition, most hits filed as inhibitors; actives 1.8% (n = 300,000); Marburg virus pseudotyped entry inhibition, cell reporter; AID 540276; calls by dose curve; tested in HEK293 cells; note: potency is the fitted concentration of half-maximal effect; % is set by controls: 0 for no effect and ±100 for the full control effect
SARS PLP yeast – inhibitors of SARS-CoV papain-like protease in yeast; S. cerevisiae expressing SARS-CoV PLpro, growth rescue; Potency, µM (highest dose often 32.9 µM), for inactives: top-dose activity, positive = growth rescue, actives largely listed as activators; actives 0.19% (n = 330,000); calls by dose curve; note: potency is the fitted concentration of half-maximal effect; 0% is about no effect; nearly all actives have a fitted effect of over 55% in size
HCV inhibitor – HCV inhibition. Huh7.5.1 HCVcc-Cre infection, luciferase reporter, 44 h. Potency, µM (doses to about 41.8 µM), for the others: at the top dose activity change, negative = inhibition, usual class: inhibitors. actives 3.4% (n = 340,000). AID 651820; active = well fitted inhibition curve with a large enough effect; inconclusive = small, poorly fitted or top-dose-only effect, or another doubt; inactive = no such curve, though single readings can be large or run the other way; note: potency is the fitted concentration of half-maximal effect; % is set by controls: 0 for no effect and ±100 for the full control effect
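Cells (1,000/well) were plated 4 h before compound, then infected with HCVcc-Cre virus (~0.5 moi). After 44 h further culture, infection was read as luciferase luminescence following a 15 min substrate incubation at room temperature.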
HCMV antiviral – human cytomegalovirus inhibition. HFF cells, HCMV-luciferase reporter, 72 h; hits give low values. activity change, negative = inhibition, % at 57.5 µM. actives 4.5% (n = 410,000); in the data active = activity change below about -60%; inconclusive = no clear call, values can overlap the other calls; inactive = above about -39%; note: % is set by controls: 0 for no effect and ±100 for the full control effect
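Cell-based, HFFs, 1000 cells/well, 16 h 37C; cpds in DMSO + HCMV-luc, MOI 1 PFU/cell; 72 h 37C; OneGlo luminescence after 5 min RT; norm. to buffer vs Salinomycin 10uM.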
Numbers without * were called inactive; u = inconclusive; x = no result shown; [ ] = remark or other dose.

SMILES	FMDV inh	Lassa entry inh	MARV entry inh	SARS PLP yeast	HCV inhibitor	HCMV antiviral
COCCNc1nc(Oc2cncc(Cl)c2)c2sccc2n1	12.1%	x	x	x	x	u
COc1cc(/C=C/c2cc[n+](C)cc2)ccc1OCC(=O)Nc1ccc(Cl)c(Cl)c1	-16.2%	-26.6%	u	-5.1%	-0.9%	-91.2*
Cc1ccc(S(=O)(=O)N(C)C)cc1NC(=S)N1CCN(Cc2ccc3c(c2)OCO3)CC1	u	x	x	-0.8%	12.6µM*	u
COc1ccc(CN2CCCC(n3cc(C(=O)NC4CCCC4)nn3)C2)c2ccccc12 (centres undefined)	-5.6%	x	x	x	x	x
CC(CS(=O)(=O)c1ccccc1[N+](=O)[O-])N1CCOCC1 (centres undefined)	-17.9%	7.6%	4.2%	-0.2%	32.0%	-80.8*
COc1ccc(C(C)=O)c(Oc2ccc(S(=O)(=O)N3CCOCC3)cn2)c1	0.5%	x	x	-1.2%	-1.2%	23.7
Cc1ccc(C(=O)N2CCN(Cc3ccc4c(c3)OCO4)CC2)c(Cl)c1	u	-23.5%[46.1 µM]	u	8.9%	11.2µM*	-31.2
CCCn1c(N)c(C(=O)CSc2nnc(Cc3ccccc3)o2)c(=O)n(C)c1=O	u	u	u	7.9%	10µM*	-32.3
Cc1ccc(C(=O)CSc2ncnc3sc4c(c23)CCC(C)C4)cc1 (centres undefined)	-7.8%	5.3%	7.1%	15.2%	u	-99.4*
COC(=O)C(Cc1c[nH]c2ccccc12)NC(=O)COc1cccc(C)c1 (centres undefined)	7.4%	u	x	x	x	35.2
CC(=O)OCCCNc1cc(Sc2ccc(C)cc2)c2nonc2c1[N+](=O)[O-]	u	u	u	-20.5%	-0.9%	26.1
COc1cc2c3c(cccc3c1)C(=O)N(CCN1CCCC1)C2=O	0.0%	x	x	x	x	-97.8*
ClCc1cc2ccccc2nc1Cl	28.2µM*	-15.9%	-5.7%[46.1 µM]	-2.5%	u	66.7
O=C(/C=C/c1ccccc1)/C=C/c1ccccc1	u	u	9.2µM*	-33.0%	u	-73.1*
CCN(CC)c1ccc(C(=O)NC(=S)N2CCN(Cc3ccc4c(c3)OCO4)CC2)cc1	-18.6%	-4.2%	2.5%	-25.9%	11.2µM*	-7.7
CCOC(=O)c1c(NC(=O)c2cc(=O)c3cc(C)cc(C)c3o2)sc(C)c1C	-1.7%	6.2%[46.1 µM]	-4.6%[46.1 µM]	x	x	-0.7
Cc1c(C(=O)N2CC3CCC2C3)sc2ncnc(NCCc3ccccn3)c12 (centres undefined)	-8.5%	x	x	x	x	x
CC(=O)Nc1nc2ccccc2n1Cc1ccccc1Cl	u	-9.3%	u	1.3%	-34.3%	-96.3*
Cc1cc2c(cc1C)NC(c1cccc(Br)c1)=C(N(Cc1ccccc1)C(=O)C(=O)c1ccccc1)C(=O)N2	x	x	x	x	x	-6.0
Fc1ccccc1Nc1nc(N2CCOCC2)nc(N2CCOCC2)n1	-26.9%	x	x	4.2%	u	19.4
Cc1ccc2cc(CCl)c(Cl)nc2c1	u	2.3%	u	-1.5%	10µM*	4.6
CC(C)C(NC(=O)c1c(F)cccc1F)C(=O)N1CCN(S(=O)(=O)/C=C/c2ccccc2)CC1 (centres undefined)	-10.2%	x	x	4.9%	u	0.7
CC1CCc2sc3ncnc(N4CCOCC4)c3c2C1 (centres undefined)	u	-2.5%	8.1%	-4.7%	10µM*	u
CCOc1ccc(/C=C/C(=O)c2ccc(-c3ccccc3)cc2)cc1	-8.4%	13.3%	u	-0.6%	28.9%	-61.0*
Cc1cc(CSc2ccccc2)ccc1NC(=O)c1ccc(CN2CCOCC2)cc1	12.6µM*	u	u	-4.2%	u	-77.5*
SMILES	FMDV inh	Lassa entry inh	MARV entry inh	SARS PLP yeast	HCV inhibitor	HCMV antiviral
COc1ccc(NC(=O)c2c(NCc3ccc(C)o3)sc3c2CCC(C)C3)cc1 (centres undefined)	37.6%	2.2%[46.1 µM]	x	x	x	-9.0
CCOC(=O)c1ccc(NC(=O)c2ccc(CN3CCc4ccccc4C3)cc2)cc1	u	-23.2%	u	1.2%	1.41µM*	-32.7
FC(F)(F)c1ccc(Nc2cc3c(cn2)ncn3Cc2ccco2)cc1	x	x	x	x	x	-15.2
N#Cc1ccc(/C=C/C(=O)c2ccccc2)cc1	-24.6%	x	x	-5.3%	10.9%	4.9
COc1cccc([C@H]2Oc3ccc(OC)cc3/C(=N\OCC[C@@H]3C=C[C@H](OC(C)=O)[C@@H](COC(C)=O)O3)[C@@H]2O)c1	x	x	-24.0%[14.2 µM]	x	x	x
Cc1ccc(OCC(=O)c2cc(C)n(C)c2C)c([N+](=O)[O-])n1	13.5%	u	4.0%	-3.9%	25.7%	-71.4*
O=[N+]([O-])c1c(NCCCO)cc(N2CCCCCC2)c2nonc12	-17.1%	-5.6%	u	-1.4%	-3.8%	-22.8
COc1ccc(NC(=O)CSc2ccc(-c3ccco3)nn2)cc1	-17.7%	1.9%	u	-8.4%	-1.9%	-65.9*
COc1cccc(N2CC(NC(=O)c3cc(Cl)ccc3OC)CC2=O)c1 (centres undefined)	-6.2%	19.8%[46.1 µM]	x	x	x	15.5
CN1C(=O)C2=NC=NC2N(C)C1=O (centres undefined)	x	x	5.5%	x	x	x
COc1ccccc1C(=O)N1CCOc2ccc(CN3CCN(Cc4ccccn4)CC3)cc2C1	-7.3%	x	x	x	x	x
CC(=O)c1cn(Cc2ccccc2C#N)c2ccccc12	u	3.55µM*	u	0.6%	2.51µM*	-65.2*
CC(Sc1nnc(-c2cccnc2)n1-c1ccccc1F)C(=O)N1CCCc2ccccc21 (centres undefined)	x	x	-0.7%	-12.2%	5.5%	-64.6*
Cn1ccnc1Sc1cc(NCCCO)c([N+](=O)[O-])c2nonc12	25.1µM*	u	u	-9.1%	10µM*	142.9
COc1ccc(Cl)cc1C(=O)O/N=C(\N)c1ccncc1	10.3%	-3.7%	5.3%	-1.3%	22.4µM*	40.1
CCOC(=O)c1ccc(NC(=O)CCc2nc(-c3cccc(C)c3)no2)cc1	u	-20.5%	1.9%	-2.3%	8.91µM*	-32.2
COC(=O)c1cc2occc2n1CC(=O)Nc1ccc(C)cc1C	-10.7%	-0.6%	3.5%	5.8%	u	-62.6*
CC(=O)Nc1cccc(NC(=O)CC2(C)N=C(c3cccc(Br)c3)N(C)O2)c1 (centres undefined)	x	x	x	x	x	-12.5
Cc1nn(C)c(C)c1CCC(=O)NC1CC(C)(C)Cc2c1cnn2-c1ccccc1 (centres undefined)	-7.5%	8.5%	-1.2%	0.9%	-4.2%	-68.7*
CN1/C(=C/C(=S)NC(=O)C2(C)CC2(Cl)Cl)C(C)(C)c2ccccc21 (centres undefined)	-23.4%	12.6%[46.1 µM]	u	21.6%	u	-69.2*
CCC1CN(Cc2cn[nH]c2-c2ccccc2)Cc2cc(OC)ccc2O1 (centres undefined)	4.7%	x	x	x	x	x
CC1=C(C(=O)OCCNC(=O)c2ccccc2O)C(c2ccccc2[N+](=O)[O-])C(C(=O)OCC2CCCO2)=C(C)N1 (centres undefined)	28.2µM*	10µM*	u	-7.6%	u	u
CN1/C(=C\C(=S)Nc2ccccc2)C(C)(C)c2ccccc21	-20.7%	-15.7%[46.1 µM]	u	-17.1%	u	-70.9*
